Experimental data from PubChem BioAssay AID504905 (The Scripps Research Institute Molecular Screening Center, 2011).
This is one part of the list. Active and inactive are the calls of the source. Cut-off read from the data, not from the text of the source: active = activation above about 17%; inactive = the rest.

These compounds were tested against 5-hydroxytryptamine receptor 5A (Homo sapiens) (UniProt P47898) (assay: activation of human 5-HT5A receptor – cell-based, luminescence, counter-screen for OPRM1-OPRD1 heterodimer agonist project (AID 504905;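 note: 0% = vehicle-treated cells and 100% = reference agonist response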)). Details: HTR5A agonist counterscreen, at 9.3 µM, active compounds read high.
Sequence of 5-hydroxytryptamine receptor 5A (Homo sapiens) (P47898 whole entry, looked up): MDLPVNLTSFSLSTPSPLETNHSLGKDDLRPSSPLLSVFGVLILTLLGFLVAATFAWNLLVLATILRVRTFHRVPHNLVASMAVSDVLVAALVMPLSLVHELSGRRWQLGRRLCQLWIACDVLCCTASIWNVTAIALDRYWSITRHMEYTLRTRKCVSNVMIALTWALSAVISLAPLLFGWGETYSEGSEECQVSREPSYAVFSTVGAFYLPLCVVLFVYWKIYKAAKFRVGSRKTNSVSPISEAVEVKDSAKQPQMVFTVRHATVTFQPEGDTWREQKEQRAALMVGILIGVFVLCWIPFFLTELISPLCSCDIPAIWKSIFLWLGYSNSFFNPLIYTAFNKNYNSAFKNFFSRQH

SMILES	activation
COCCCNc1nc2c(-c3cccc(C)c3)nnn2c2ccc(Cl)cc12	8.68% (inactive)
CN(C)C(CNC(=O)Cc1ccc([N+](=O)[O-])cc1)c1ccccc1 (stereo unspecified)	1.22% (inactive)
O=C(NCc1cn2ccsc2n1)Nc1ccc(Cl)cc1	-5.53% (inactive)
Cc1ccc(-n2c(SCC(=O)NCCC3=CCCCC3)nc3n[nH]c(C)c3c2=N)cc1Cl	1.57% (inactive)
CCNS(=O)(=O)c1ccc(NC(=O)Nc2cccc(OC)c2)cc1	3.27% (inactive)
O=C(NC1=CC(=O)c2ccccc2C1=O)c1ccccc1	3.59% (inactive)
CN1C(CC(=O)Nc2ccc(Br)cc2)c2ccccc2CC1(C)C (stereo unspecified)	5.83% (inactive)
COc1ccc(C2Nc3ccccc3C(=O)N2c2ccc(F)cc2)cc1Cn1nnc2ccccc21 (stereo unspecified)	2.9% (inactive)
Cc1ccc(OCC(=O)Nc2ccc(NC(=O)c3cccs3)cc2)c(C)c1	8.16% (inactive)
COc1cccc(/C=N/Nc2cc(C)nc(-c3ccccc3O)n2)c1O	0.01% (inactive)
CCCC(=O)NC(C)C(c1cccs1)N1CCN(c2ccccc2)CC1 (stereo unspecified)	-1.26% (inactive)
CCc1ccc(C(CNc2nc(C(F)(F)F)nc3ccccc23)N(C)C)cc1 (stereo unspecified)	-2.05% (inactive)
Cc1ccc(CN(C(=O)c2sc3ccccc3c2Cl)C2CCS(=O)(=O)C2)cc1 (stereo unspecified)	1.71% (inactive)
CN1CCN(c2ccc([N+](=O)[O-])c(Sc3nc4ccccc4[nH]3)c2)CC1	-0.05% (inactive)
CN(C)CCCN(C(=O)c1ccc(S(=O)(=O)N2CCCc3ccccc32)cc1)c1nc2ccc(F)cc2s1	7.49% (inactive)
CN(C)C(CNC(=O)c1cc2ccccc2o1)c1ccccc1 (stereo unspecified)	46.9% (active)
CC1CCCN(CCOCCOc2ccccc2-c2ccccc2)C1 (stereo unspecified)	1.05% (inactive)
Cc1ccc(S(=O)(=O)N(CC(=O)Nc2cccnc2)c2ccc(Br)cc2)cc1	0.5% (inactive)
CN(C)C(CNC(=O)c1ccc(S(=O)(=O)NCc2ccco2)cc1)c1ccccc1 (stereo unspecified)	4.56% (inactive)
Cc1ccc(O)c(NC(=S)NC(=O)COc2ccc(Br)cc2)c1	0.97% (inactive)
COc1ccc(-n2nnnc2-c2nc3ccccc3s2)cc1	4.69% (inactive)
